Test results: PubChem BioAssay (NCI)
Values joined by “and” are separate entries in the source; they are usually repeats but may differ in a detail not shown here. Equal entries are not always repeated. The panel holds about 83,000 compounds, 20% with a hit somewhere; the sample as a whole holds those more often.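 How to read the values: 0–100, growth inhibition (40 = 60% inhibited); 0, no net growth; -100 to 0, cell death (-40 = 40% of starting cells died; -100 = all dead).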 Active and inactive are the calls of the source. How the source made its calls: active means growth percent below 10; inactive means the rest.

Tested on: MDA-MB-468 breast
Experiment: NCI-60 one-dose screen, 48 h (100 = growth as untreated, 0 = no growth, -100 = all killed)
Details: 10 µM unless noted

Row | Compound | growth
1 | COc1ccc2[nH]cc(/C=C3/C(=O)Nc4ccc(F)cc43)c2c1 | 79.1% (inactive)
2 | CCOc1ccc(-n2nc(C(=O)Nc3ccccc3)nc2-c2cc(OC)c(OC)c(OC)c2)cc1 | 42.5% (inactive)
3 | NNc1ccc2ccccc2c1 | 83.7% (inactive) and 88.7% (inactive)
4 | COC1OC(C(COC(C)=O)OC(C)=O)C(OC(C)=O)C(OC(C)=O)C1OC(C)=O (stereo not given) | 109% (inactive)
5 | COc1ccc(/C(=C2\O[C@@H]([C@H]3COC(C)(C)O3)[C@H]3OC(C)(C)O[C@@H]23)c2cc(OC)c(OC)c(OC)c2)cc1O | 96.4% (inactive)
6 | CCn1c(SC/C(=N/O)c2ccccc2)nnc1-c1ccccc1 | 108% (inactive)
7 | Cc1cc(N2CCCC2)nc(N(CCNc2ccnc3cc(Cl)ccc23)Cc2ccco2)n1 | 13.3% (inactive)
8 | CC(O)C(NC(=O)C1CCCN1C(=O)CNC(=O)C1CC(=O)NCC(=O)NC(Cc2c[nH]c3ccccc23)C(=O)NC(Cc2ccc(O)cc2)C(=O)NCC(=O)NC(CO)C(=O)NC(CCC(N)=O)C(=O)NC(Cc2c[nH]c3ccccc23)C(=O)N1)C(=O)NCC(=O)NC(CCC(N)=O)C(=O)NC(CCCNC(=N)N)C(=O)NC(CC(=O)O)C(=O)O (stereo not given) | 100% (inactive)
9 | Cc1nn(-c2ccccc2)c(Cl)c1C(CC(=O)c1ccc(Cl)cc1)CC(=O)c1ccc(Cl)cc1 | 87.7% (inactive)
10 | COc1ccc2c(c1)nc(N)c1c3cc(C)c(C)cc3cn21 | 48.3% (inactive)
11 | CCCCN1CCN(c2ccc3nc(-c4ccc5nc(-c6ccc(OCC)c(OCC)c6)[nH]c5c4)[nH]c3c2)CC1 | -77.8% (active)
12 | COc1cc2nc(Cl)nc(Nc3cccc(C(=O)/C=C/c4ccc(Br)cc4)c3)c2cc1OC | 85.7% (inactive)
13 | COC(=O)c1ccc(C(=O)Nc2ccccc2N)cc1 | 44% (inactive)
14 | N#Cc1c(-c2cccc(Cl)c2)cc(-c2cccnc2)[nH]c1=O | 49.3% (inactive)
15 | CC[C@]12C=CCN3CC[C@@]4(c5cc(NC(=O)CCC(=O)OCc6cn(Cc7ccc(F)cc7)nn6)c(OC)cc5N(C)[C@H]4[C@@](O)(C(=O)OC)[C@@H]1OC(C)=O)[C@@H]32 | 104% (inactive)
16 | O=C1Nc2ccccc2/C1=C\c1cccc(/C=C2/C(=O)Nc3ccccc32)n1 | -33.2% (active)
17 | CCC(C)CC(N)O (stereo not given) | 94.1% (inactive)
18 | CSc1nnc(-c2cnn3c2NC(c2ccccc2)C3)n1-c1ccc(C(F)(F)F)cc1 (stereo not given) | 71.1% (inactive)
19 | O=C(c1cnn2c1NC(c1ccc(F)cc1)C2)N1CCCCC1 (stereo not given) | 107% (inactive)
20 | COc1cc(Cn2c(SCC(=O)Nc3cc(OC)c(OC)c(OC)c3)nc3ccccc3c2=O)cc(OC)c1OC | 72.7% (inactive)

Row | Compound | growth
21 | Clc1ccc2c(c1)C[C@H]1C[C@@H](c3cccs3)N2O1 | 106% (inactive)
22 | CCN(CC)CCCC(Nc1c2ccc(Cl)cc2nc2ccc(OC)cc12)c1ccc(F)cc1 (stereo not given) | 90.5% (inactive)
23 | Nc1c(C(=O)Nc2ccccc2Cl)sc2nc3c(cc12)C(O)CCC3 (stereo not given) | 25.7% (inactive)
24 | Nc1n[nH]c2cccc(C#Cc3cccc(C(=O)Nc4cccc(C(F)(F)F)c4)c3)c12 | 101% (inactive)
25 | COc1cc2nc(Cl)nc(Nc3cccc(C4=Nc5c(N)nc(N)nc5NC(c5ccc(F)cc5)C4)c3)c2cc1OC (stereo not given) | 45.8% (inactive)
26 | CCCCCCCCCNCCCCCCCCC | 22.5% (inactive)
27 | Cc1ccc(NC(=O)N[C@@H](Cc2cc(F)cc(F)c2)C(=O)N[C@@H]2C(=O)N3CCC[C@H]3C(=O)N3CCCC[C@H]3C(=O)N[C@@H](C)C(=O)N3C[C@H](C)C[C@H]3C(=O)O[C@H]2C)cc1 | 5.99% (active)
28 | Cn1cc(-c2csc(-c3c[nH]c4ccc(Br)cc34)n2)c2cnccc21 | -70.5% (active)
29 | O=C1Nc2c(ccc(Cl)c2Cl)/C1=C/c1ccc(O)cc1 | 62% (inactive)
30 | O=C(NC(=O)c1ccc(F)c(Cl)c1)NC1CC1 | 103% (inactive) and 87.4% (inactive)
31 | O=C(O)c1ccc(-n2cc(CNc3ccc(C(F)(F)F)cc3)c(-c3ccccc3)n2)cc1 | 102% (inactive)
32 | O=C1Nc2ccccc2/C1=C/c1cccn1C(=O)c1ccc(Cl)s1 | -16.5% (active)
33 | CCCCc1ccc(NC(=O)C(F)(F)F)cc1 | 109% (inactive)
34 | COc1ccc(Oc2nc(Nc3ccc(N4CCCCC4)nc3)ncc2NC(=O)c2cc(OC)cc(OC)c2)cc1 | 23.4% (inactive)
35 | CS(=O)CC1=NC(=N)N=C1CS(C)=O (stereo not given) | 88.5% (inactive)
36 | COc1ccc(C2C(C#N)=C(N)Oc3n[nH]c(-c4cccs4)c32)cc1I (stereo not given) | 86.8% (inactive)
37 | O=C(Nc1nonc1-c1ccccc1)c1ccc(C(F)(F)F)cc1 | 101% (inactive)
38 | Nc1nc(Cl)cc(Cl)n1 | 99.4% (inactive)
39 | CCOC(=O)c1c2c(c(C)n1Cc1ccc(OC)cc1)-c1nc(N)ncc1CC2 | 107% (inactive)
40 | COc1cc(CNC(=O)c2ccsc2Nc2ccnc(C(F)(F)F)c2)ccc1O | 95.6% (inactive)
